# In the supplement of paper PMC9135407:
# Values joined by “and” are separate entries in the source; they are usually repeats but may differ in a detail not shown here. Equal values may be shown once. Where a name gives a salt, the structure may show the parent alone. Screen size: about 5,800 compounds; about 620 (11%) showed activity. The full list was thinned out, with actives kept by preference. A number with no mark means an inactive call.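 How the source made its calls: active = score above a cut-off or among the top three wells of a plate; in these data no inactive exceeds 0.85.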
# System: primary human hepatic stellate cells (donor 1)
# Assay: scaled lipid accumulation score (0 = DMSO-like, 1 = nortriptyline-like); higher = stronger HSC inactivation (lipid re-accumulation), active = hit call of the paper
# Conditions: 48 h
# [1] = library stock concentration: 3.33 mM
# [2] = library stock concentration: 1 mM
# [3] = library stock concentration: 10 mM
# [4] = library stock concentration: 80 uM
# [5] = library stock concentration: 400 uM
# [6] = library stock concentration: 2 mM
# [7] = library stock concentration: 6.8 mM
smiles,measurement,setting,value
CCCC(=O)Oc1ccc2[nH]c(C(=O)c3cc4ccccc4[nH]3)cc2c1 [PDGF Receptor Tyrosine Kinase Inhibitor II],scaled lipid accumulation score,[1],≤ 0
CC(C)(C)OC(=O)N1CCC(OCc2nc(-c3ccncc3)no2)CC1,scaled lipid accumulation score,[2],0.013
N#Cc1ccc(NCCNCC(=O)N2CCC[C@H]2C#N)nc1 [NVP DPP 728 dihydrochloride],scaled lipid accumulation score,[3],≤ 0
CN1CC[C@]23c4ccccc4N[C@H]1[C@]21CCN(C)[C@H]3Nc2ccccc21 [Calycanthine],scaled lipid accumulation score,,0.246
CCCC/C=C\CCCCCCCC(=O)OC [Myristoleic Acid methyl ester],scaled lipid accumulation score,[2],≤ 0
Cn1cnc(=N)c2[nH]cnc21 [3-Methyladenine],scaled lipid accumulation score,[1],≤ 0
same,scaled lipid accumulation score,[3],≤ 0
CCCCC/C=C\C\C=C/C=C/C=C/[C@@H](SC[C@H](NC(=O)CC[C@H](N)C(=O)O)C(=O)NCC(=O)O)[C@@H](O)CCCC(=O)O [Leukotriene C4],scaled lipid accumulation score,library stock concentration: 100 uM,≤ -0.021
Fc1ccc(C(OCCCc2cnc[nH]2)c2ccc(F)cc2)cc1,scaled lipid accumulation score,[3],0.81
Cc1nc2c(c(=O)[nH]1)CSCC2,scaled lipid accumulation score,[3],≤ -0.001
CCCCC/C=C\C/C=C\C/C=C\C/C=C\CCCC(=O)O[C@H](COCCCCCCCCCCCCCCCC)COP(=O)([O-])OCC[N+](C)(C)C [Arachidonoyl-PAF],scaled lipid accumulation score,[2],≤ -0.021
O=C1Cc2c([nH]c3ccc(Br)cc23)-c2ccccc2N1 [Kenpaullone],scaled lipid accumulation score,[2],≤ 0
same,scaled lipid accumulation score,[1],≤ 0
same,scaled lipid accumulation score,[3],≤ -0.055 and 0.348
"CN1C(=O)/C(=C2\Nc3ccccc3\C2=N\O)c2ccc(Br)cc21 [GSK-3 Inhibitor IX, Control, MeBIO]",scaled lipid accumulation score,[1],1.07 (active)
COC(=O)C(N)CS (configuration not stated) [Mecysteine hydrochloride],scaled lipid accumulation score,[3],≤ 0
O=C(O)CCC/C=C\C[C@@H]1[C@@H](/C=C/[C@@H](O)C2Cc3ccccc3C2)[C@@H](F)C[C@@H]1O,scaled lipid accumulation score,[2],≤ 0
CC(=O)OCC1=C(C(=O)O)N2C(=O)[C@@H](NC(=O)CSc3ccncc3)[C@H]2SC1 [Cephapirin sodium],scaled lipid accumulation score,library stock concentration: 4.5 mM,≤ -0.001
same,scaled lipid accumulation score,[3],≤ 0
CCOC(=O)c1ccc(N=Nc2ccc(O)c(CC(=O)O)c2)cc1,scaled lipid accumulation score,[2],≤ 0
CC#CCC(C)[C@H](O)/C=C/[C@@H]1[C@H]2C/C(=C/CCCC(=O)O)C[C@H]2C[C@H]1O (stereo partly drawn) [5-cis Iloprost],scaled lipid accumulation score,[2],0.135
"CCCCC[C@H](O)/C=C/[C@@H]1[C@H]2C/C=C\CCCC(=O)O[C@H]2C[C@H]1O [Prostaglandin F2.alpha. 1,9-lactone]",scaled lipid accumulation score,[2],≤ 0
CCN(CCO)CCCOc1ccc2c(Nc3cc(CC(=O)Nc4cccc(F)c4)[nH]n3)ncnc2c1 [Barasertib (AZD1152-HQPA)],scaled lipid accumulation score,[1],≤ 0
same,scaled lipid accumulation score,[3],≤ 0
CCn1cc(NC(=S)Nc2cc(Cl)ccc2OC)c(C(N)=O)n1,scaled lipid accumulation score,[1],≤ -0.009
same,scaled lipid accumulation score,[3],0.111
COc1ccc(Cl)cc1NC(=O)Nc1cc(C)nc2ccccc12 [listing 1 of 2 here],scaled lipid accumulation score,[1],0.097
same,scaled lipid accumulation score,[3],0.391
COc1ccc(Cl)cc1NC(=O)Nc1cc(C)nc2ccccc12 [listing 2 of 2 here],scaled lipid accumulation score,[3],1.1 (active)
COc1ccc(Cl)cc1NC(=O)Nc1cc(C)nc2ccccc12 [IGF-1R Inhibitor II],scaled lipid accumulation score,[1],0.188
O=C(CCSCc1ccco1)NNC(=O)N1Cc2ccccc2Oc2ccc(Cl)cc21,scaled lipid accumulation score,[3],≤ 0
CC1CCN=C(N)S1 (configuration not stated) [AMT hydrochloride],scaled lipid accumulation score,[3],0.018
CC1CCN=C(N)S1 (configuration not stated),scaled lipid accumulation score,[3],≤ 0
O=C(c1ccc(C(=O)N2CCC(N3CCCC3)CC2)c(Nc2ccccc2)c1)N1CCC(N2CCCC2)CC1,scaled lipid accumulation score,[4],≤ 0
same,scaled lipid accumulation score,[5],≤ 0
same,scaled lipid accumulation score,[6],≤ 0
same,scaled lipid accumulation score,[1],≤ 0
same,scaled lipid accumulation score,[3],0.002 and ≤ 0
O=C(c1ccc(Nc2nccc(-c3cc4ccccc4s3)n2)cc1)N1CCC(N2CCCC2)CC1 [IKK-16 (IKK Inhibitor VII)] [listing 1 of 2 here],scaled lipid accumulation score,[1],1.04 (active)
O=C(c1cncc(Br)c1)N1CCC(N2CCCC2)CC1,scaled lipid accumulation score,[4],≤ 0
same,scaled lipid accumulation score,[5],≤ 0
same,scaled lipid accumulation score,[6],≤ 0
same,scaled lipid accumulation score,[1],≤ -0.009
same,scaled lipid accumulation score,[3],≤ 0
O=C(c1ccc(Nc2nccc(-c3cc4ccccc4s3)n2)cc1)N1CCC(N2CCCC2)CC1 [IKK-16 (IKK Inhibitor VII)] [listing 2 of 2 here],scaled lipid accumulation score,[3],0.246
O=C(c1ccc(Nc2nccc(-c3cc4ccccc4s3)n2)cc1)N1CCC(N2CCCC2)CC1 [IKK Inhibitor VII],scaled lipid accumulation score,[1],1.06 (active)
O=C(c1ccc(Nc2nccc(-c3cc4ccccc4s3)n2)cc1)N1CCC(N2CCCC2)CC1,scaled lipid accumulation score,[3],0.18
O=C(Cc1cccs1)N[C@@H]1C(=O)N2C(C(=O)[O-])=C(C[n+]3ccccc3)CS[C@H]12 [Cephaloridine],scaled lipid accumulation score,[3],≤ 0
COc1ccc2cc([C@H](C)CO)ccc2c1 [Naproxol],scaled lipid accumulation score,library stock concentration: 9.2 mM,≤ 0
same,scaled lipid accumulation score,[3],0.031
O=c1cc(CN2CCOCC2)occ1OCCCCCSc1ccnc2cc(C(F)(F)F)ccc12,scaled lipid accumulation score,[1],≤ -0.009
same,scaled lipid accumulation score,[3],0.475
CCCCC[C@H](O)/C=C/[C@H]1[C@H](O)CC(=O)[C@@H]1C/C=C/CCCC(=O)O [5-trans Prostaglandin E2],scaled lipid accumulation score,[2],≤ 0
COC(=O)Nc1nc2cc(C(=O)c3cccs3)ccc2[nH]1 [Nocodazole] [listing 1 of 2 here],scaled lipid accumulation score,[1],0.021
same,scaled lipid accumulation score,library stock concentration: 6.6 mM,0.262
COC(=O)Nc1nc2cc(C(=O)c3ccccc3)ccc2[nH]1 [Mebendazol],scaled lipid accumulation score,[7],0.097
COC(=O)Nc1nc2cc(C(=O)c3ccccc3)ccc2[nH]1 [Mebendazole],scaled lipid accumulation score,,≤ 0
same,scaled lipid accumulation score,[7],0.082
same,scaled lipid accumulation score,[3],0.402 and 0.071
COC(=O)Nc1nc2cc(C(=O)c3cccs3)ccc2[nH]1 [Nocodazole] [listing 2 of 2 here],scaled lipid accumulation score,,0.883 (active)
CCCNS(=O)(=O)Nc1ncnc(OCCOc2ncc(Br)cn2)c1-c1ccc(Br)cc1 [Macitentan],scaled lipid accumulation score,[1],≤ -0.009
same,scaled lipid accumulation score,[3],≤ 0
